Assay outcomes deposited in PubChem by National Center for Advancing Translational Sciences (NCATS).
TRPV1 agonist: human TRPV1 agonism; activation, % at 8.33 µM; TRPV1-expressing cells, Fluo-8 calcium influx, agonist mode; Q8NER1; 320,000 tested, 0.19% active; AID 540275; in the data active means activation above about 80%; inconclusive means between about 30% and that limit; further: 0% is about no effect
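TRPV1-expressing cells were cultured overnight at 35.5C and loaded with Fluo-8 calcium dye for 40 to 90 min at room temperature. After a 10 s baseline, compound was added and calcium influx was read kinetically for 3 min (ex 480/em 520 nm).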
TRPV1 potentiator: human TRPV1 potentiation. potentiation, % at 8.33 µM. 320,000 tested, 0.02% active. TRPV1-expressing cells, Fluo-8 calcium influx, capsaicin EC20 potentiation. AID 540277; in the data active means potentiation above about 80%; inconclusive means between about 30% and that limit; further: 0% is about no effect
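Cells expressing TRPV1 were dye-loaded with Fluo-8 and read kinetically: 10 s baseline, 3 min after compound (agonist portion), then 2 min after EC20 capsaicin (allosteric enhancer portion). Calcium-bound dye fluorescence at 480/520 nm.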
ELG1 DNA repair: ELG1-dependent DNA repair inhibition | 330,000 tested, 2.3% active | Potency, µM (highest dose often 46.1 µM), for inactives: at the highest dose activity change, negative = inhibition, usual class: inhibitors | HEK293T ELG1-luciferase reporter, luminescence, 16 h; DNA damage induced by 5-fluorouridine | AID 504467; further: potency means the concentration at half of the fitted maximal effect; on the % scale 0 is the no-effect control and ±100 the full control effect; nearly all actives have a fitted effect of over 55% in size
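Reporter activity after DNA damage by 5-fluorouridine is monitored. Compound-treated cells incubate 16 hr at 37 °C, then ONE-Glo is added for 30 min before luminescence reading.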
FUS yeast rescue: FUS proteinopathy suppression in yeast; S. cerevisiae FUS-expressing, growth rescue, OD600, 24 h; Potency, µM (series often up to 76.6 µM), actives largely listed as activators; 390,000 tested, 0.24% active;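 further: potency means the concentration at half of the fitted maximal effect; plate controls were DMSO vehicle for no effect and reference control for full effect; nearly all actives have a fitted effect of over 55% in size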
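Quantitative HTS measuring growth restoration of FUS-toxic yeast. Galactose-induced cells (OD 0.005) were exposed 24hr at 30C to compounds at several concentrations, then absorbance at 600 nm was recorded.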
Giardia killer: Giardia lamblia killing; Giardia lamblia trophozoite viability; activity change, % at 7.66 µM, hits read low; 340,000 tested, 0.15% active; AID 540267; in the data active means activity change below about -80%; inconclusive means between about -30% and that limit;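 further: parasites exposed to compound for two days anaerobically before the ATP read; on the % scale 0 is the no-effect control and ±100 the full control effect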
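Luminescent ATP signal served as the viability read-out, measured 15-30 min after adding ATP detection reagent to trophozoites that had been incubated with compounds for 48 hrs at 37 deg C anaerobically at 100 cells/well.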
* = called active by the depositor; i = inactive; ? = inconclusive; · = no result given; ! = repeats disagree. Hits are enriched below; roughly 2.3% of the tested compounds scored in any of these assays. Unless noted, the call rests on the fitted dose curve; in most records, active means well fitted curve in the direction sought with a large enough effect; inconclusive means small, poorly fitted or top-dose-only effect, or another doubt; inactive means no such curve, though single readings can be large; an effect the other way counts as inactive or inconclusive.

SMILES	TRPV1 agonist	TRPV1 potentiator	ELG1 DNA repair	FUS yeast rescue	Giardia killer
CCC(C)NC(=O)c1cc2cc(S(=O)(=O)N3CCCCC3)ccc2n1C (stereo not drawn)	·	·	·	i	·
CCOC(=O)[C@]12CCC=C1N(CCC1=CCCCC1)C(=O)[C@H](CC(=O)N1CCCCC1)C2	·	·	·	i	·
CN(CC(=O)Nc1cccc(S(=O)(=O)N2CCOCC2)c1)CC(=O)Nc1ccc(Cl)c(C(F)(F)F)c1	11.5	-6.0	12.6µM*	i	-7.4
COc1ccc(C2CC(c3ccccc3)Oc3cc(C)cc(C)c32)cc1 (stereo not drawn)	·	·	·	·	17.5
Cc1ccc(NC(=O)c2ccc(F)cc2)cc1S(=O)(=O)N1CCCCCC1	?	-1.2	16.4µM*	i	-10.9
CC(C)(C)OC(=O)N1CCC(NC(=O)c2nc[nH]c2C(=O)NC2CCN(C(=O)OC(C)(C)C)CC2)CC1	-4.2	-4.7	?	11.2µM*	-3.7
COc1ccc(-n2c(CC3C(=O)Nc4ccc(C)cc43)nc3ccccc3c2=O)cc1 (stereo not drawn)	·	·	·	i	·
Cc1ccc2[nH]c3c(N4CCN(Cc5ccc6c(c5)OCO6)CC4)ncnc3c2c1	?	-6.3	23.1µM*	·	·
O=C(Nc1nc2ccc(S(=O)(=O)N3CCCCC3)cc2s1)c1cccnc1	0.0	7.7	9.6%	?	-8.7
O=c1[nH]c2ccc(NCc3ccc(-c4ccccc4F)o3)cc2[nH]1	·	·	·	i	·
CC(C)(C)NC(=O)C1C(c2ccccc2)=Nc2ccccc2N1C(=O)c1ccc(C(F)(F)F)cc1 (stereo not drawn)	·	·	·	i	·
CCOc1ccccc1Nc1sc(C(=O)c2ccc(Cl)cc2)c(N)c1C#N	·	·	·	i	·
COc1ccc(-c2csc3nc(C)nc(N4CCN(c5ccc(C(C)=O)cc5)CC4)c23)cc1OC	0.2	-33.0	13µM*	i	?
O=C(CCc1nnc2n(Cc3ccc(F)cc3)c(=O)c3ccccc3n12)N1CCN(c2ccccn2)CC1	4.1	5.6	14.6µM*	i	25.4
C=CCC[C@H](Cc1ccc(F)cc1)C(=O)OC[C@H](Cc1c[nH]c2ccccc12)NC(=O)[C@@H](CC=C)CC(=O)N(CCO)Cc1ccccc1	·	·	23.1µM*	15.8µM*	23.6
CCOc1ccc2[nH]c3c(N4CCN(c5ccccn5)CC4)ncnc3c2c1	-1.3	-17.7	16.4µM*	i	2.3
O=C(NC1CCCc2ccccc21)c1cccc(S(=O)(=O)N2CCN(c3ccccc3)CC2)c1 (stereo not drawn)	-2.1	26.2	-16.3%	i	-13.7
CC(C)c1ccc(NC(=O)CSC2=Nc3ccccc3C3=NC(CCC(=O)NC4CCCCC4)C(=O)N23)cc1 (stereo not drawn)	·	·	·	i	·
CCOC(=O)CSc1nc2c(sc3cccc(F)c32)c(=O)n1Cc1ccc(OC)cc1	·	·	·	i	·
CCC(Oc1ccccc1)C(=O)Nc1ncc([N+](=O)[O-])s1 (stereo not drawn)	4.1	7.4	?	i	-87.6*
NC(=O)/C=C\c1cn(-c2ccccc2)nc1-c1ccc2c(c1)OCCO2	?	-3.7	16.4µM*	i	-11.1
COc1ccc(-c2nc3ccccc3nc2-c2ccccc2)cc1OC	-4.0	-11.9	?	i	-11.0
COc1ccccc1-[n+]1c(C)cc(/C=C2\Sc3ccccc3N2C)cc1C	?	?	?	i	-17.5
N#CC1=C(N)N2C(=C(C#N)C1c1ccccc1)Sc1ccccc12 (stereo not drawn)	0.4	-1.1	13.0%	·	·
COc1cccc(NC(=O)CN(C)C(=O)c2cc(-c3ccc(C)o3)nc3ccccc23)c1	9.0	0.8	6.51µM*	i	?
SMILES	TRPV1 agonist	TRPV1 potentiator	ELG1 DNA repair	FUS yeast rescue	Giardia killer
CCC(C)NC(=O)Cn1ccc2cc(S(=O)(=O)N3CCCCC3)ccc21 (stereo not drawn)	·	·	·	i	·
NC(=O)c1ccc(NC(=O)C2CCN(S(=O)(=O)Cc3ccccc3)CC2)cc1	·	·	·	i	·
COC(=O)c1c(N2C(=O)[C@H]3[C@@H](C2=O)[C@]2(C(=O)Nc4ccc(C)cc42)N2CCC[C@@H]32)sc(C)c1C	19.1	-7.7	8.2µM*	·	·
CCOc1cc(/C=C2/SC(=Nc3ccccc3)N(Cc3cccnc3)C2=O)ccc1OCC#N	-2.7	-1.1	18.4µM*	i	6.9
CCCN(CC1CC1)C(=O)CSc1nnc(-c2cc(-c3cccs3)nc3ccccc23)o1	3.2	0.3	9.2µM*	i	-23.4
O=S(=O)(c1ccc2ccccc2c1)N1CCN(C(=S)Nc2ccc(F)c(Cl)c2)CC1	-0.3	9.0	?	·	1.6
CCOc1ccc(NS(=O)(=O)c2ccc(C(=O)N(C)C)s2)cc1	·	·	·	i	·
CCOc1ccc(CCN2C(=O)C(=O)N([C@@H](Cc3ccccc3)CN3CCC[C@H]3CN3C(=O)C(=O)NC[C@@H]3Cc3ccccc3)C[C@@H]2Cc2ccc(O)cc2)cc1	·	·	·	15.8µM*	·
C[C@@H]1CN([C@@H](C)CO)C(=O)c2cc(NC(=O)Nc3ccc4c(c3)OCO4)ccc2O[C@H]1CN(C)S(=O)(=O)c1ccc(F)cc1	·	·	25.9µM*	?	-3.6
Cc1ccc(S(=O)(=O)c2cn(Cc3ccccc3)c3cc(N4CCCC4)c(F)cc3c2=O)cc1	·	·	·	i	·
COc1ccc(-c2cc(C(F)(F)F)nc(SCCC(=O)Nc3ccc(NC(C)=O)cc3)n2)cc1	·	·	·	i	·
CCOC(=O)C1=C(COC(=O)CCOc2ccc(OC)cc2)NC(=O)NC1C (stereo not drawn)	5.0	-2.8	0.7%	i	0.0
CCOc1ccc2nc(NCCCNC(=O)c3cc(OC)c(OC)c(OC)c3)c(C#N)cc2c1	-3.9	2.2	6.51µM*	i	-1.4
CCn1c(=O)c([N+](=O)[O-])c(N2CCSCC2)c2ccccc21	?	-17.1	6.51µM*	i	-22.4
O=[N+]([O-])c1ccc(CN2CCN(c3ccccc3Cl)CC2)o1	20.2	-23.6	-3.7%	i	?
Oc1ccc(COCc2ccccc2)c2cccnc12	1.0	18.5	?	i	-2.9
COc1cc(-c2noc(-c3ccc(NCC4CCCO4)c([N+](=O)[O-])c3)n2)cc(OC)c1OC (stereo not drawn)	·	·	·	i	·
Cc1ccc(CNC(=O)c2cc(S(=O)(=O)N3CCCCCC3)cn2C)cc1	·	·	·	i	·
COc1cccc(-c2nc(NC3CCCC3)c3ccccc3n2)c1O	14.6	-7.4	23.1µM*	?	-27.5
CCc1ccccc1NC(=O)C(=O)NCC(c1cccnc1)N1CCN(c2ccccc2F)CC1 (stereo not drawn)	·	·	·	i	·
COc1cc(OC)cc(C(=O)N[C@H](C(=O)Nc2nc(-c3ccc(OC)c(OC)c3)cs2)C(C)C)c1	1.6	25.4	20.6µM*	?	8.9
O[C@H]1C[C@H](c2ccccc2)N(CC2CCCCC2)C[C@@H]1n1cc(C2CC2)nn1	·	·	·	i	·
Cc1ccc(N2CCN(/N=C/c3ccncc3)CC2)cc1	27.0	-5.9	18.3µM*	i	-1.2
CC(CNC(=O)c1cc(COc2ccc3ncccc3c2)on1)c1ccccc1 (stereo not drawn)	?	-9.0	10.3µM*	·	10.8
COc1cc(NC(=O)C2CC(c3cccc(OC)c3OC)=NO2)cc(OC)c1OC (stereo not drawn)	-0.6	12.8	11.6µM*	i	12.3
